This passage reports outcome and AC50 results from PubChem BioAssay (EPA / NIEHS).

Broadly, the AC50 is the midpoint of the concentration-response curve, whichever way the signal moves.

Results filed as inconclusive are left out. Active and inactive are the calls of the source. The calls were made as follows, unless noted: active = hit-call score of the fitted dose curve at least 0.9, where 1 is the maximum; inconclusive = response in the unintended direction; inactive = score below 0.9.

The target in assay [1] is Estrogen-related receptor gamma (Homo sapiens) (UniProt P62508). Kind of assay: ATG_ERRg_TRANS: Attagene TRANS-FACTORIAL HepG2 Assay for human Estrogen-Related Receptor gamma (ERRg) (AID 2282977).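 Also: hits increase reporter signal over DMSO so potencies reflect activators.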 The note with it: HepG2 Attagene TRANS reporter, ERRg transactivation. The gist of the method: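 Exogenous NR-Gal4 chimera activity was assessed in HepG2 cells bearing transfected GAL4-UAS reporters. After 24 h dosing, total RNA underwent RT-PCR, fluorescent primer extension and HpaI digestion before capillary electrophoresis, with gain of signal scored against DMSO.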
Sequence of Estrogen-related receptor gamma (Homo sapiens) (P62508 whole entry, looked up, the tested form may be a part): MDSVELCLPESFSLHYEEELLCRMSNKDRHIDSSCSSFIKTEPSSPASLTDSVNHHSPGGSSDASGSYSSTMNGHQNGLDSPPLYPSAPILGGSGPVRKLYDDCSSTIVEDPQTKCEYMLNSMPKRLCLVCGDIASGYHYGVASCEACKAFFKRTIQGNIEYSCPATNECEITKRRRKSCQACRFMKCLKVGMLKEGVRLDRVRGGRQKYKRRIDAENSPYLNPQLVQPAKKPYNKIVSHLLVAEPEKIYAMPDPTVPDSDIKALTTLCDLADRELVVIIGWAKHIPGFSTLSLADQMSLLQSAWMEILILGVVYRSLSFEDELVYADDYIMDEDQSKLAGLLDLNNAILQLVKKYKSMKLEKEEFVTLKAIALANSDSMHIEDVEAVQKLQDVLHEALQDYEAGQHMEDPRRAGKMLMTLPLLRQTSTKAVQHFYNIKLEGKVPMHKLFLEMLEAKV

Assay [2] deals with Glucocorticoid receptor (Homo sapiens) (UniProt P04150). Kind of assay: ATG_GR_TRANS: Attagene TRANS-FACTORIAL HepG2 Assay for human Glucocorticoid Receptor (GR) (AID 2282978).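 Also: activators score as hits since higher reporter transcript over DMSO is fitted.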 The note with it: HepG2 Attagene TRANS GR reporter, mRNA transcription. In outline:
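Multiplexed TRANS reporter system, HepG2; 24 h exposure; RNA → oligo(dT) RT → reporter-specific PCR → 6-FAM primer extension → HpaI cut → CE fluorescence. Gain-of-signal vs DMSO.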

In assay [3] the target is Bile acid receptor (Homo sapiens) (UniProt Q96RI1). Kind of assay: ATG_FXR_TRANS: Attagene TRANS-FACTORIAL HepG2 Assay for Farnesoid X Receptor (FXR) (AID 2282979).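 Also: hits raise reporter mRNA above DMSO so AC50 marks FXR activation.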 The note with it: HepG2 Attagene TRANS FXR-GAL4 reporter transcription. In outline: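 Chimeric FXR-GAL4 activity in transiently transfected human HepG2 liver cells is scored as induction of reporter mRNA after 24 h of dosing. Detection uses RT-PCR with fluorescent labelling and capillary electrophoresis, with DMSO serving as baseline.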
Sequence of Bile acid receptor (Homo sapiens) (Q96RI1 whole entry, looked up, the tested form may be a part): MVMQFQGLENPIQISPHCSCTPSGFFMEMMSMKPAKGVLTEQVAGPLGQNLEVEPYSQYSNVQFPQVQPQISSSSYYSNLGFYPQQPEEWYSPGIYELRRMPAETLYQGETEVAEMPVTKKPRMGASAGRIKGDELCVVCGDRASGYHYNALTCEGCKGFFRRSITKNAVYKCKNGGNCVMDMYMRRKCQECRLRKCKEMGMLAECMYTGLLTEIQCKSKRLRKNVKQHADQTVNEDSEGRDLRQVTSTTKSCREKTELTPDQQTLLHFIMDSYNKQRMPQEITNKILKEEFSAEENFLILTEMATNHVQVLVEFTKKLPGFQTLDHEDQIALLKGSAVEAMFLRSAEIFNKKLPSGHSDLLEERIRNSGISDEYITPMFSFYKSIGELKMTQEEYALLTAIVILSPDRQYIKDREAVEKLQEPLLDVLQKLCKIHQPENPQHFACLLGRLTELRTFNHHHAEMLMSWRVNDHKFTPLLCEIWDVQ

Assay [4] deals with Oxysterols receptor LXR-alpha (Homo sapiens) (UniProt Q13133). Kind of assay: ATG_LXRa_TRANS: Attagene TRANS-FACTORIAL HepG2 Assay for human Liver X Receptor alpha (LXRa) (AID 2282980). To be noted: HepG2 Attagene TRANS reporter, LXRa transactivation. In outline:
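Transient HepG2 transfectants, 24 h dosing, RT-PCR/CE mRNA reporter quantitation; gain-of-signal vs DMSO.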

Assay [5] deals with Oxysterols receptor LXR-beta (Homo sapiens) (UniProt P55055). Kind of assay: ATG_LXRb_TRANS: Attagene TRANS-FACTORIAL HepG2 Assay for human Liver X Receptor beta (LXRb) (AID 2282981). The note with it: HepG2 Attagene TRANS GAL4-LXRb reporter, mRNA. In outline: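 After 24 h of chemical treatment, transfected HepG2 cells yield total RNA; reporter cDNA is PCR-amplified, FAM-labelled, HpaI-cut and run on capillary electrophoresis. Signal reflects chimeric LXRb-Gal4 activity on GAL4-UAS reporters.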
Sequence of Oxysterols receptor LXR-beta (Homo sapiens) (P55055 whole entry, looked up, the tested form may be a part): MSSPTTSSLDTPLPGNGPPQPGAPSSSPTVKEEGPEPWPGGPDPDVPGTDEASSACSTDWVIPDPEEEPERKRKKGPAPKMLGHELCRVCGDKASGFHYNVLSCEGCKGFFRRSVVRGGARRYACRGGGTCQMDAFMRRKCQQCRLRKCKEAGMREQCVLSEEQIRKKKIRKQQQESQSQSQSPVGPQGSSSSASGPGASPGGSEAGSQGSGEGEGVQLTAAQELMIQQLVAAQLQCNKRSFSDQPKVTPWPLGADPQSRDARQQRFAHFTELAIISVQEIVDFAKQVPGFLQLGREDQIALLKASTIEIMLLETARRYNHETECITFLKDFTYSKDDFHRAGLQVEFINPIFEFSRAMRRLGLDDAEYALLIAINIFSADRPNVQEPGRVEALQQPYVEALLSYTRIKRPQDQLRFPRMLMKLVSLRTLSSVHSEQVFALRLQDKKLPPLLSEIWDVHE

In assay [6] the target is Hepatocyte nuclear factor 4-alpha (Homo sapiens) (UniProt P41235). Kind of assay: ATG_HNF4a_TRANS: Attagene TRANS-FACTORIAL HepG2 Assay for human Hepatocyte Nuclear Factor 4 alpha (HNF4a) (AID 2282982). The note with it: HepG2 HNF4a transactivation reporter, mRNA readout. In outline:
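Multiplexed reporter assay: transfected HepG2, 24 h exposure, total RNA → oligo(dT) RT → PCR → 6-FAM extension → HpaI digest → CE fluorescence. DMSO = negative control.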

Assay [7] can be described thus: ATG_M_32_TRANS: Attagene TRANS-FACTORIAL HepG2 Assay for M32 Transcription Factor (Internal Marker) (AID 2282984).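 Also: transcript level of a background control reporter unit measured by RT-PCR and capillary electrophoresis.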 The note with it: HepG2 Attagene TRANS M32 internal marker reporter. The gist of the method:
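Cell-based TRANS-format assay in HepG2: exogenous chimeric GAL4 reporter units transiently expressed, compounds applied 24 h. Reporter mRNA detected by RT-PCR plus capillary electrophoresis; this readout is an internal background marker.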

Assay [8] deals with Transcriptional activator Myb (Homo sapiens) (UniProt P10242). Kind of assay: ATG_Myb_CIS: Attagene CIS-FACTORIAL HepG2 Assay for human Myeloblastosis (Myb) Proto-Oncogene Transcription Factor (AID 2282986; active = hit-call score of the fitted dose curve at least 0.9, where 1 is the maximum; inactive = score below 0.9). To be noted: HepG2 Attagene CIS-FACTORIAL Myb reporter transcription; actives raise or lower the signal. The gist of the method:
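Endogenous transcription factor activity at a Myb-responsive cis element is reported in human liver HepG2 cells after 24 h chemical treatment. Reporter mRNA is detected by RT-PCR and capillary electrophoresis fluorescence, with DMSO as baseline.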

Assay [9] can be described thus: ATG_M_06_TRANS: Attagene TRANS-FACTORIAL HepG2 Assay for M06 Transcription Factor (Internal Marker) (AID 2282983).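 Also: reporter transcript level by RT-PCR then capillary electrophoresis fluorescence.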 To be noted: HepG2 Attagene TRANS M06 internal marker reporter. In outline: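 Human liver HepG2 cells bearing transiently transfected chimeric NR-GAL4 reporter units were treated with chemicals for 24 h. Total RNA was reverse-transcribed, reporter sequences amplified and labelled, then quantified by capillary electrophoresis. Activity was fitted upward relative to DMSO.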

For assay [10], the target named is Nuclear receptor subfamily 4 group A member 2 (Homo sapiens) (UniProt P43354). Kind of assay: ATG_NURR1_TRANS: Attagene TRANS-FACTORIAL HepG2 Assay for human Nuclear Receptor Related Protein 1 (NURR1) (AID 2282985). To be noted: HepG2 Attagene TRANS reporter, mRNA readout. In outline: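 Measures transcriptional activation by an exogenous NR-Gal4 chimera in transfected HepG2 liver cells. After 24 h, reporter RNA is reverse-transcribed, amplified and resolved by capillary electrophoresis; DMSO defines baseline.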
Sequence of Nuclear receptor subfamily 4 group A member 2 (Homo sapiens) (P43354 whole entry, looked up, the tested form may be a part): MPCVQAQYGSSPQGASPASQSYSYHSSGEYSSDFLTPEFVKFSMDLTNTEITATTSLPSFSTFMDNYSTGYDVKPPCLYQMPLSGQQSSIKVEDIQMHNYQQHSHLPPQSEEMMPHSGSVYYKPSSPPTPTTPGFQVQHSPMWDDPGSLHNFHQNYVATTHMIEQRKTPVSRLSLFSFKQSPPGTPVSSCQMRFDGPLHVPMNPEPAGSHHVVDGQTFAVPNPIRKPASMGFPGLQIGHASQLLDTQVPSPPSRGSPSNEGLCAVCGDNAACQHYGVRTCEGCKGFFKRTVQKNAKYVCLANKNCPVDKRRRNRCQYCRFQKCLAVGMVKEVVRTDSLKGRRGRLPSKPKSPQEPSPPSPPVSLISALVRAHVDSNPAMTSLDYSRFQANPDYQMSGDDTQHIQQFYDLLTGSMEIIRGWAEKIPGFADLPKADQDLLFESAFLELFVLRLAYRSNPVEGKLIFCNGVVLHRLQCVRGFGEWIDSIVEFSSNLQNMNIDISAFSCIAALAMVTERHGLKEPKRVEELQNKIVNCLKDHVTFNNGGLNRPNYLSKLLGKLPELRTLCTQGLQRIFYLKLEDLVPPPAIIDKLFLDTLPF

Sequence of Transcriptional activator Myb (Homo sapiens) (P10242 whole entry, looked up): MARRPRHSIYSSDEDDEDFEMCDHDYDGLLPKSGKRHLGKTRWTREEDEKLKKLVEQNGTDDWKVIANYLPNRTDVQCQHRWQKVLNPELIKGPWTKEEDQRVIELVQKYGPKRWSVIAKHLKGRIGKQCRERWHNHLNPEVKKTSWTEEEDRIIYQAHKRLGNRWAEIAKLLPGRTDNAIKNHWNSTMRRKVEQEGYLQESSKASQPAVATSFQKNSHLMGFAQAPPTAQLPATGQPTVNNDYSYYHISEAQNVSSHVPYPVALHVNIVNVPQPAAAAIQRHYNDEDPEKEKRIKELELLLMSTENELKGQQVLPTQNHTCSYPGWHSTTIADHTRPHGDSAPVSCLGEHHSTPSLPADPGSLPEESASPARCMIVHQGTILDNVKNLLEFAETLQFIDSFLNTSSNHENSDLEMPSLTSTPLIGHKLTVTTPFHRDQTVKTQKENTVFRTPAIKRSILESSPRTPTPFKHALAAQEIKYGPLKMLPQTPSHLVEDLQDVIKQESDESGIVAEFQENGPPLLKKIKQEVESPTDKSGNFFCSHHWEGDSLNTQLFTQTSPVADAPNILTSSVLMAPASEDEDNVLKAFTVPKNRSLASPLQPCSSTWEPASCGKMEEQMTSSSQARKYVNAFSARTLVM
Sequence of Oxysterols receptor LXR-alpha (Homo sapiens) (Q13133 whole entry, looked up): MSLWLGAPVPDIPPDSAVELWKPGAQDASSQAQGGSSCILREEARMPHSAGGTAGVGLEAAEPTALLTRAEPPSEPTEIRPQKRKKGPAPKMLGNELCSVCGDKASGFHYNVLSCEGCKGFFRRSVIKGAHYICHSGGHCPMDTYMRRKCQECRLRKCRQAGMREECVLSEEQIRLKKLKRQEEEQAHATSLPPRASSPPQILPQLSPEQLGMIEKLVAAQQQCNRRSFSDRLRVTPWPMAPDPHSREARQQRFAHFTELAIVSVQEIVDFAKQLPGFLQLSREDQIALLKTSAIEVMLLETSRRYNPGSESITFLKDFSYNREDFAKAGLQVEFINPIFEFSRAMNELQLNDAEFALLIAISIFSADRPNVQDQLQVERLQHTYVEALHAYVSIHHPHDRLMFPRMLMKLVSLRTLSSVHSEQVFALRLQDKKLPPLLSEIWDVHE
Sequence of Glucocorticoid receptor (Homo sapiens) (P04150 whole entry, looked up): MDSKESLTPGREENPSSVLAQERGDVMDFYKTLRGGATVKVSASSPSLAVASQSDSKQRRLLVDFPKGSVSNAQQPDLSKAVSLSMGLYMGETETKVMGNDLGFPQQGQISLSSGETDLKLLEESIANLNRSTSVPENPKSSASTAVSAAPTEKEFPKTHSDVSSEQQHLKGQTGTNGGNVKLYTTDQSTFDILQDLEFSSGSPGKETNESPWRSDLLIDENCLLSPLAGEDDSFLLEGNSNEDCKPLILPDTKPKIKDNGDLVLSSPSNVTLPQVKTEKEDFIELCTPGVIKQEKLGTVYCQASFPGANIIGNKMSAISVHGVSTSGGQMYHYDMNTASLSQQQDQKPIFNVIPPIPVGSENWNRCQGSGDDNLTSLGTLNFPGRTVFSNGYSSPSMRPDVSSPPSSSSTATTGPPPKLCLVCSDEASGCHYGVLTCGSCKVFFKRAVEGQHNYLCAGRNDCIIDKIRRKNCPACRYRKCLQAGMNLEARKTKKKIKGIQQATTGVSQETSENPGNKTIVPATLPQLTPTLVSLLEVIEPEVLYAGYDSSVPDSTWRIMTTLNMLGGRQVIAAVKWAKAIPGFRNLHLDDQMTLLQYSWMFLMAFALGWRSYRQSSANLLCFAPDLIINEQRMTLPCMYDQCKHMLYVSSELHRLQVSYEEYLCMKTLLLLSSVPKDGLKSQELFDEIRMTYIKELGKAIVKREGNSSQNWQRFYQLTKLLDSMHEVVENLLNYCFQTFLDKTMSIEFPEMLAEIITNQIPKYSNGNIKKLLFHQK
Sequence of Hepatocyte nuclear factor 4-alpha (Homo sapiens) (P41235 whole entry, looked up): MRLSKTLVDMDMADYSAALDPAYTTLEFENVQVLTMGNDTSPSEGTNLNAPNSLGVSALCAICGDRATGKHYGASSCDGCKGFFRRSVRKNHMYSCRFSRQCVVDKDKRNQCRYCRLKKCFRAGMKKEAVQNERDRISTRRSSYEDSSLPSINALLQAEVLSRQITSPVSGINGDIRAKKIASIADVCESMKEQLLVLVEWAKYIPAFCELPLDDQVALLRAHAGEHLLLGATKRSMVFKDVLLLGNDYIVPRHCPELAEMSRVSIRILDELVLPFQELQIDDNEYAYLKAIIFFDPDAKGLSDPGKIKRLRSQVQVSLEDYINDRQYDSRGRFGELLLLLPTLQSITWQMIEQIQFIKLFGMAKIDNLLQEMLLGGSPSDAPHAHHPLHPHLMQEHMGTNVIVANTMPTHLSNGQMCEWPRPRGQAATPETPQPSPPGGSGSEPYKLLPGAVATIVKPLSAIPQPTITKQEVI

Regarding `COP(=O)(OC)C(O)C(Cl)(Cl)Cl` (stereo unspecified), the compound was called inactive in assay [1], in [2], in [3], in assay [4], in assay [6] and in assay [7]. In addition, the outcome in assay [8] was inactive. Moreover, the concentration at half-maximal activity (AC50) in assay [5] was 92.4 µM (active).

On to `O=[N+]([O-])c1cc(C(F)(F)F)c(Cl)c([N+](=O)[O-])c1Nc1ncc(C(F)(F)F)cc1Cl`, for which the result in assay [2], in assay [4], in assay [5], in assay [6], in assay [9] and in [7] was inactive. Also, the result in assay [10] and in assay [8] was inactive.

On to `C#CCC1=C(C)C(OC(=O)C2C(C=C(C)C)C2(C)C)CC1=O` (stereo unspecified), for which the outcome in assay [1], in assay [3], in assay [5], in assay [6], in assay [9] and in assay [7] was inactive. For the same compound, the result in [10] was inactive. The AC50 in assay [8] was 93.4 µM (active).

As for `Cc1nn(-c2cc(NS(C)(=O)=O)c(Cl)cc2Cl)c(=O)n1C(F)F`, the compound was classed as inactive in assay [1], in assay [4], in assay [5], in [6] and in assay [8].

Turning to `COc1cc(OC)nc(Sc2cccc(Cl)c2C(=O)O)n1`, the call in assay [1], in assay [2], in assay [4], in assay [5], in [9] and in [7] was inactive. Besides, the compound was classed as inactive in [10] and in assay [8].

As for `CCOC(=O)COc1cc(-c2nn(C)c(OC(F)F)c2Cl)c(F)cc1Cl`, the outcome in [1], in [2], in [4], in assay [5], in assay [6] and in [9] was inactive. The outcome in assay [7], in assay [10] and in assay [8] was inactive.

For `CC(C)=CC1C(C(=O)OCN2C(=O)C3=C(CCCC3)C2=O)C1(C)C` (stereo unspecified), the call in assay [1], in assay [2], in [4], in [5], in [7] and in [10] was inactive. Further, the half-maximal activity concentration (AC50) in [8] was 50 µM (active).

Take `CCc1cccc(CC)c1N(COC)C(=O)CCl`: the call in assay [2], in assay [4], in assay [5], in assay [6] and in assay [8] was inactive.

`Cc1ccn2nc(S(=O)(=O)Nc3c(F)cccc3F)nc2n1`: the outcome in assay [1], in assay [3], in assay [5], in [9], in assay [7] and in assay [8] was inactive.

For `N#CSCSC#N`, the call in [1], in [2], in assay [4], in assay [5], in [6] and in [9] was inactive. The outcome in assay [7], in assay [10] and in assay [8] was inactive.

Regarding `CN1COCN(Cc2cnc(Cl)s2)C1=N[N+](=O)[O-]`, the compound was classed as inactive in assay [2], in assay [3], in assay [4], in assay [5], in assay [6] and in [9]. Moreover, the compound was classed as inactive in assay [7] and in assay [8].

Regarding `CC1=NNC(=O)N(/N=C/c2cccnc2)C1`, the call in assay [1], in assay [4], in [5], in assay [6], in assay [9] and in assay [7] was inactive. For the same compound, the result in assay [10] and in assay [8] was inactive.

Regarding `CCCCSP(=O)(SCCCC)SCCCC`, the result in assay [2], in assay [3], in assay [5], in assay [7] and in assay [10] was inactive. Also, the AC50 in assay [8] is 83.3 µM (active).

As to `CCOP(=O)(NC(C)C)Oc1ccc(SC)c(C)c1` (stereo unspecified), the compound was called inactive in assay [2], in assay [3], in assay [4], in assay [5], in assay [9] and in assay [7]. The compound was called inactive in [8].

As to `CCc1cccc(C)c1N(C(=O)CCl)C(C)COC` (stereo unspecified), the outcome in [1], in assay [9], in assay [7] and in [8] was inactive.
